Source: PubChem BioAssay (National Center for Advancing Translational Sciences (NCATS))
This is a sample that favours compounds with a hit; in the whole collection about 1.4% have one here.
PKM2 activator: activators of human pyruvate kinase M2. P14618. purified PKM2, Kinase-Glo ATP luminescence, activation; response scale: 0% is enzyme alone, no compound. Potency, µM (top dose mostly 57.5 µM), without a hit: top-dose activation, actives largely listed as activators. 260,000 tested, 0.34% active. AID 1631; also: potency is read from the fitted curve at half-maximal effect; nearly all actives have a fitted effect of over 55% in size
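Purified hPK-M2 (>95%) run at intermediate activity with 0.1 mM ADP and 0.5 mM PEP in 50 mM imidazole pH 7.2, KCl, MgCl2; 1 h room temperature. ATP formed read by Kinase-Glo luminescence; normalized to uninhibited and no-enzyme controls.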
GLS inh: glutaminase GLS (human) inhibition; 410,000 tested, 0.21% active; GLS enzymatic activity, qHTS titration; Potency, µM (series often up to 45.5 µM), without a hit: at the top dose activity change, negative = inhibition, most hits filed as inhibitors; AID 624170; O94925; also: potency is read from the fitted curve at half-maximal effect
Target sequence (O94925 whole entry, looked up): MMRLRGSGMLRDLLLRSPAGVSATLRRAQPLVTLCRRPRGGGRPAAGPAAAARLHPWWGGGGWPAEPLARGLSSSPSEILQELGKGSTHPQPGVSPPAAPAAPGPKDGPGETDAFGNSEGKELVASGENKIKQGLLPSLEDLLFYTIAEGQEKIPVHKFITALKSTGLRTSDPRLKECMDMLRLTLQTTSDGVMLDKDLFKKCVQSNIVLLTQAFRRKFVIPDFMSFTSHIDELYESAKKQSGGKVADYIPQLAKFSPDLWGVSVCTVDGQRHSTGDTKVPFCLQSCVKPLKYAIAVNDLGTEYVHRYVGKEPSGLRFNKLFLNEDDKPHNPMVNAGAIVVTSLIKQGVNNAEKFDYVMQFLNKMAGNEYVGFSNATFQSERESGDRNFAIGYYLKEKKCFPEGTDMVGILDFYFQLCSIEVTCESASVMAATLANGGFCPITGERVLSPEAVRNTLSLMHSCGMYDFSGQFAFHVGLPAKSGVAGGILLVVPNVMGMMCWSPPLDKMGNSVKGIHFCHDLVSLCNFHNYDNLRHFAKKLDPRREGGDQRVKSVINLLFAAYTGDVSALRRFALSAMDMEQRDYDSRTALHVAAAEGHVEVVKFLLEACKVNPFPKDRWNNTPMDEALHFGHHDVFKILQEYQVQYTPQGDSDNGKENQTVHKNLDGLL
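hKGA; 45 mM KH2PO4 pH 8.2 + 0.02% Tween-20; cpd via pin tool; 1 mM Gln soln; GluOx/HRP/Amplex Red; RT 30 min; fluor. t0 & final.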
rTrxR1 inhibitor: rat TrxR1 inhibition; recombinant rTrxR1, NADPH fluorescence consumption, selenite substrate; Potency, µM (doses to about 114 µM), inactives show at the top dose activity change, negative = inhibition, most hits filed as inhibitors; 390,000 tested, 1% active; AID 588453; also: potency is read from the fitted curve at half-maximal effect; nearly all actives have a fitted effect of over 65% in size
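Rat TrxR1 (90 nM in the dispensed reagent) was pre-reduced with 400 uM NADPH for 5 min at room temperature, then incubated with compound for 15 min. After 400 uM selenite was added, NADPH fluorescence (Ex 340/Em 450 nm) was followed for 8 min.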
LDHA inh: inhibitors of human lactate dehydrogenase A | P00338 | purified LDHA, NADH/diaphorase-resazurin fluorescence; hits give low values | activity change, % (values are at about 110 or 230 µM) | 480,000 tested, 0.15% active; in the data active = activity change below about -30%; inconclusive = mostly about -25% to -30%;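 also: plate controls were DMSO wells for no effect and wells without enzyme for full effect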
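Resorufin fluorescence (ex540/em590), read at 0 and 20 min after diaphorase/resazurin addition, reports the NADH left after a 5 min room-temperature reaction of 2 nM human LDH5 with 0.06 mM NADH and 0.2 mM pyruvate.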
TrxR1 substrate: rat thioredoxin reductase 1 substrate activity; O89049; purified TrxR1 substrate turnover, NADPH consumption readout; Potency, µM (highest dose often 114 µM), for the others: at the highest dose activity change, negative = substrate turnover; 390,000 tested, 0.01% active; AID 588456; also: potency is read from the fitted curve at half-maximal effect; nearly all actives have a fitted effect of over 50% in size
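Rat TrxR1, dispensed at 90 nM, was prereduced with 400 uM NADPH (final) for 5 min at ~22 deg C, then incubated with compound 15 min before 400 uM selenite. A first-read NADPH fluorescence drop versus no-compound background flagged substrates.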
mIDH1 inhibitor: human IDH1 R132H inhibition | AID 602179 | Potency, µM (titrated, usually from 76.6 µM), without a hit: at the top dose activity change, negative = inhibition, hits mostly inhibitors | IDH1-R132H enzyme, NADPH consumption, diaphorase/resazurin fluorescence | 390,000 tested, 0.093% active | O75874; also: potency is read from the fitted curve at half-maximal effect; nearly all actives have a fitted effect of over 65% in size
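IDH1-R132H (0.5 ug/mL) preincubated 30 min with compound, then NADPH (0.016 mM) and alpha-KG (2 mM) added; 80 min at RT, pH 7.5. Remaining NADPH coupled via diaphorase/resazurin to fluorescence (540/590 nm); concentration-response curves normalized to no-enzyme control.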
Numbers without * were called inactive; ? = inconclusive; · = no result shown; [ ] = another dose, or the depositor's remark. Unless noted, calls follow the shape of the dose curve; as a rule, active = well fitted curve in the direction sought with a large enough effect; inconclusive = small, poorly fitted or top-dose-only effect, or another doubt; inactive = no such curve, though single readings can be large; an effect the other way counts as inactive or inconclusive. Unless noted, % is scaled to controls: 0 for no effect and ±100 for the full control effect.

SMILES | PKM2 activator | GLS inh | rTrxR1 inhibitor | LDHA inh | TrxR1 substrate | mIDH1 inhibitor
CCS(=O)(=O)c1ncc(Cl)c(C(=O)NCc2ccccc2)n1 | · | 4% | 5.6µM* | 0 | 4% | ·
Cc1cc(C)c(S(=O)(=O)c2cccc(Cl)c2)c(Cl)n1 | 7% | 0% | 20%[57.1 µM] | -7 | 3%[57.1 µM] | 5%
CN(Cc1ccccc1)C(=O)C1CCN(S(=O)(=O)c2cccc3nonc23)CC1 | 2% | 10µM* | 14% | -9 | 1% | -2%
O=S(=O)(c1ccc(OC(F)(F)F)cc1)N1CCN(Cc2ncc(-c3ccc(F)cc3)o2)CC1 | · | · | · | 1 | · | ·
CC(=O)N1CCC2(CC1)C(C#N)=C(N)OC1=C2C(=O)CC(C)(C)C1 | -2% | 7% | -5% | 5 | 1% | 1%
COc1ccccc1SC(C(=O)NC1CC1)c1ccccc1 (stereo not given) | · | · | · | -4 | · | ·
COCCCNC(=O)C1CCN(S(=O)(=O)c2ccc3c(ccn3C)c2)CC1 | · | · | · | -2 | · | ·
CCOC(=O)[C@H]1[C@H]2COc3ccc(C)cc3[C@@H]2N2C(=O)CN(Cc3ccco3)C(=O)[C@@]12C | · | 6% | 56µM* | -8 | 3% | -6%
CCC(=O)Nc1cccc(-c2nnc(SCC(=O)NCc3ccco3)n2C)c1 | -10% | -4% | -18% | -31* | -7% | 2%
CCOc1cc(/C=N/NC(=O)N/N=C/c2ccc(O)c(OCC)c2)ccc1O | · | 8.9µM* | -9%[11.4 µM] | -7 | -6%[11.4 µM] | 8%
CCCCC(=O)NC(=S)Nc1cccc(NC(=O)c2ccccc2)c1 | -10% | 0% | -51% | -3 | 5%[57.1 µM] | 3%
Nc1cc(OC(=O)c2cccs2)nn1S(=O)(=O)c1ccc(F)cc1 | 2% | 35% | 79µM* | 4 | 4% | 5%
Cc1[nH]c(-c2ccco2)nc1C(=O)O | -9% | 8% | 18µM* | 7 | 4% | -1%
COC(=O)c1cc(C#N)c(=O)[nH]c1C | -3% | 0% | 0% | -3 | 0% | -2%
COc1ccc(NC(=O)c2n[nH]c(=O)c3ccccc23)cc1OC1CCCC1 | · | · | · | 6 | · | ·
COCCCn1c(SCC(=O)Nc2ccc3c(c2)OCCO3)nnc1-c1ccoc1C | 15% | 8% | -9% | 0 | 0% | 6%
Cc1c(CC(=O)N2CCN(C(=O)C3COc4ccccc4O3)CC2)c(=O)oc2cc(O)ccc12 (stereo not given) | 0% | 2% | 89µM* | -1 | 871% | -5%
CC(C)(C)c1ccc(C(=O)N2CCN(S(=O)(=O)c3ccc(Br)s3)CC2)cc1 | · | -1% | 15% | -1 | 0% | 1%
Cc1c(-c2ccccc2)nc(-c2ccccc2)[nH]c1=O | -2% | 7% | -5% | 2 | 2% | 2%
COC(=O)c1sc(N)c(C(=O)OC)c1Cn1ncc(Cl)c(Cl)c1=O | · | 11% | 2.5µM* | 1 | 1%[57.1 µM] | -3%
Cc1cc2c(C)cc(=O)[nH]c2cc1NC(=O)CCl | 3% | 2% | 20µM* | 2 | 2% | 2%
Cc1nnc(NC(=O)CSc2ccc(-c3ccco3)nn2)s1 | 20µM* | -2% | 18µM* | -1 | 10% | 2%
COC(=O)CSc1nnc(-c2ccc(NS(=O)(=O)c3ccccc3)cc2)o1 | 25µM* | 9% | -2% | -7 | 10%[57.1 µM] | 3%
COc1cc(/C=N/NC(=O)C(=O)N2CCCCCC2)ccc1O | -5% | 8.9µM* | 2%[57.1 µM] | -2 | 5%[57.1 µM] | 6%
Cc1ccc(-c2ccc(NC(=O)C3C4C=CC(C4)C3C(=O)O)cc2)o1 (stereo not given) | 16% | 13% | 22µM* | 0 | -11% | -3%
SMILES | PKM2 activator | GLS inh | rTrxR1 inhibitor | LDHA inh | TrxR1 substrate | mIDH1 inhibitor
O=S(=O)(c1ccc2c(c1)OCCO2)N1CCN(S(=O)(=O)c2ccccc2Cl)CC1 | · | · | · | -14 | · | ·
CCOc1cc(C#N)c(NC(=O)c2ccc3c(c2)OCO3)cc1OCC | · | · | · | 1 | · | ·
S=c1[nH]nc(-c2cc(-c3ccccc3)n[nH]2)n1/N=C/c1ccc(Br)s1 | -3% | 0% | -3%[11.4 µM] | -43* | -10% | ?
Cc1ccc(/C=C2\Oc3cc(OCC(=O)NN)ccc3C2=O)o1 | · | 4% | -5% | -7 | -4% | 1%
O=C(c1ccccc1)N(Cc1ccco1)C1CC1 | · | · | · | 2 | · | ·
COc1cccc(NC(=O)CSc2ccc(-c3sc(C)nc3C)nn2)c1 | ? | -1% | 3% | -4 | -5% | 1%
O=c1[nH]cnc2c1cnn2Cc1ccccc1Cl | · | -10% | 25% | -1 | 3% | -3%
CCN1C(=O)[C@H]2[C@@H](c3ccc(-c4ccc(OC)cc4)c(OC)c3)N[C@@](C)(C(=O)OC)[C@H]2C1=O | · | 12% | -3% | -6 | 27% | -2%
COc1cccc(-c2nc(CS(=O)CC(=O)NC(C)CCc3ccccc3)c(C)o2)c1 (stereo not given) | · | 0% | 28µM* | 4 | 2% | 3%
COc1ccc(COc2ccc(C#N)cc2OC)cc1F | · | · | · | 7 | · | ·
COC(=O)c1ccc(OC(=O)COc2ccc3oc4c(c3c2)CCCC4)c(OC)c1 | · | · | · | 6 | · | ·
CCOc1ccc2[nH]c(=O)c(CN(Cc3ccco3)Cc3nnnn3Cc3ccccc3)cc2c1 | 5% | -3% | 14µM* | 9 | 23% | 5%
N#CC1=C(N)C2=CCCC[C@H]2[C@H](c2ccccc2)C1(C#N)C#N | 19% | -2% | ? | 4 | -1% | 23µM*
Oc1cc(Nc2ccccc2)cc2cccnc12 | · | 0% | 12%[57.1 µM] | 10 | -4% | ·
O=C(O)c1cc(O)c2c(c1)C(=O)c1cccc(O)c1C2=O | -21% | 22µM* | -16% | 6 | -3% | 18%
C=C1C(=O)[C@@]23[C@H](O)C[C@@H]4C(C)(C)CC[C@H](O)[C@]4(C)[C@@H]2C[C@H](O)[C@@H]1[C@H]3O | -3% | -13% | 16µM* | -2 | 7% | 4%
Cc1nnc(SCC2=C(C(=O)O)N3C(=O)C(NC(=O)Cn4nc(C(F)F)c(Cl)c4C)C3SC2)s1 (stereo not given) | -10% | 74% | -66% | 2 | -12%[57.1 µM] | 2%
Cc1ccnc2ccccc12 | · | · | 10%[0.0914 µM] | 2 | 10%[0.0914 µM] | ·
CCC(C)[C@@H](NC(=O)OC(C)(C)C)c1nnc(S(=O)(=O)Cc2cccc(C)c2)o1 (stereo not given in full) | 14% | 10% | 1.8µM* | -5 | -15% | 1%
CCCCn1cnc2c(SCc3ccc([N+](=O)[O-])cc3)nc(N)nc21 | · | 10% | 5% | -8 | -4% | 0%
O=C(Nc1ccc2ccc(=O)oc2c1)C1=Cc2ccccc2OC=C1 | · | · | · | 7 | · | ·
